Inconclusive results are not listed. Values without a mark were called inactive. The source made the active and inactive calls. The call rests on the fitted dose curve; in most records, active means well fitted cell-killing curve with a large enough effect; inconclusive means small, poorly fitted or top-dose-only effect, or effect the other way; inactive means flat fitted curve, though single readings scatter.
test: Compound cytotoxicity measured by an ATP content assay as a counter-screen for lead compounds in human astrocytoma cell line (SNB-19); conditions: SNB-19 astrocytoma viability, ATP luminescence; series mostly up to 46.1 µM; activity change, negative = cytotoxicity: at the top concentration
Method: National Center for Advancing Translational Sciences [NCATS] Johns Hopkins University School of Medicine Florida State University Assay Overview: Many compounds can cause cytotoxicity at high compound concentrations. […] The compound cytotoxicity may also cause side effects or toxicity in human. Thus, the compound cytotoxicity needs to be measured in each cell type and each compound incubation time - same as these in the compound screening assay. The compound cytotoxicity can be measured by cell viability assays such as the ATP content assay. We use an ATP content assay kit for cell viability measurement. It measures ATP content (level) in human astrocytoma cell line (SNB-19) using a luminescence readout that is proportional to viable cell numbers. Decrease in the luminescence signal after the compound treatment indicates reduced cell viability and cell death caused by compound treatment.
Assay Protocol Summary: The medium for SNB-19 cells is composed of RPMI 1640 (ATCC, Cat.# 30-2001), 10% fetal bovine serum (FBS) (GE healthcare Life Sciences, Cat.# SH30071.03), and 1% Pen/Strep (Gibco, Cat.# 15140-122). The ATP content assay kit (PerkinElmer, Cat.# 6016731) was used to determine cell viability. The reagent was reconstituted and prepared as described by the manufacturer. Cells were seeded in 384- or 1536-well assay plates and cultured at 37 C with 5% CO2 for 16 to 20 hours. The typical cell seeding density in the 1536-well plate assay is 250 cells/well in 3ul medium for SNB-19 cells in tissue culture treated plates. Compounds were added to cells and incubated for a specific time such as 6, 24, or 72 hours before addition of the reagent mixture of the ATP content assay kit at 1:1 ratio. After incubation at room temperature for 10 minutes, the luminescence intensity in assay plates was measured using a ViewLux plate reader (PerkinElmer). […] The percentage inhibitions of the decreased cell viability by small molecules were then calculated that indicate compound cytotoxicity.

For `Oc1ccc([C@H]2CNCc3c2ccc(O)c3O)cc1O`, which “activity change, negative = cytotoxicity” value is on record?
The value was 13.5%.

For `COP(=S)(OC)SCN1C(=O)c2ccccc2C1=O`, which “activity change, negative = cytotoxicity” value is on record?
Its value is -11.2%.

With `CN1CC[C@@]2(C)c3cc(OC(=O)Nc4ccccc4)ccc3N(C)[C@@H]12` as the compound, how does the “activity change, negative = cytotoxicity” value read?
Its value is 6.03%.

For `CC(C)N[C@@H]1CCn2c(=O)[nH]c3cccc(c32)[C@@H]1O`, which “activity change, negative = cytotoxicity” value is on record?
Its value is -5.26%.

With `COc1cccc2c1C(=O)c1c(O)c3c(c(O)c1C2=O)C[C@@](O)(C(=O)CO)CC3OC1CC(N2CCOC(OC)C2)C(O)C(C)O1` (some centres undefined) as the compound, how does the “activity change, negative = cytotoxicity” value read?
Its value is 12.2%.

With `CC[n+]1c(-c2ccccc2)c2cc(N)ccc2c2ccc(N)cc21` as the compound, how does the “activity change, negative = cytotoxicity” value read?
The value was 1.41%.

With `O=C1C=CC[C@@H]2[C@H]3CCCN4CCC[C@@H](CN12)[C@@H]34` as the compound, how does the “activity change, negative = cytotoxicity” value read?
The value was 23.5%.

Which Potency does the source give for `Cc1ccc([N+](=O)[O-])[c]2c1[O][Hg]2` here?
The Potency was 5.48 µM (active).

Which “activity change, negative = cytotoxicity” value does the source give for `O=C1CCC[C@@H]2[C@H]3CCCN4CCC[C@@H](CN12)[C@@H]34` here?
The value was 13.7%.

For `O=S(=O)(CC1CS1)c1ccc(Oc2ccccc2)cc1` (centres undefined), which “activity change, negative = cytotoxicity” value is on record?
The value was -10.2%.

Which “activity change, negative = cytotoxicity” value does the source give for `CC(C)[C@H]1C(=O)N[C@H](CO)Cc2c[nH]c3cccc(c23)N1C` here?
The value was 1.43%.

Which “activity change, negative = cytotoxicity” value does the source give for `CC(O)CN1CCN(CC(=O)[O-])CCN(CC(=O)[O-])CCN(CC(=O)[O-])CC1.[Gd+3]` (centres undefined) here?
Its value is 7.64%.

With `CC(C)[N+](C)(CCC(C(N)=O)(c1ccccc1)c1ccccc1)C(C)C` as the compound, how does the “activity change, negative = cytotoxicity” value read?
The value was 13.4%.

Which “activity change, negative = cytotoxicity” value does the source give for `S=C(SSC(=S)N1CCCCC1)N1CCCCC1` here?
The value was -19.5%.
